# SNCA viab count: GF-AFC viability counterscreen for inhibitors of alpha-synuclein gene (SNCA) expression. HEK-293-SNCA-luc viability, GF-AFC fluorescence, 24 h. Potency, µM (series often up to 57.1 µM), for the others: top-dose activity change, negative = cytotoxicity, usual class: cytotoxic. 0.12% of 150,000 active;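 note: potency is the fitted concentration of half-maximal effect; 0% = DMSO-treated cells and -100% = medium-only wells without cells; nearly all actives have a fitted effect of over 30% in size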
#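 Cytotoxicity counterscreen: after 24 h compound treatment of genome-edited SNCA-luciferase HEK-293 cells, live-cell protease substrate GF-AFC read by fluorescence after 30 min; activity scaled between DMSO (0%) and medium-only (-100%), curves Hill-fitted.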
# KDM5B inhibitor: Primary screen for KDM5B Histone Demethylases FDH-coupled qHTS; Lysine-specific demethylase 5B (Homo sapiens), Q9UGL1; KDM5B demethylase, FDH-coupled NADH fluorescence (FDH is formaldehyde dehydrogenase); Potency, µM (top dose mostly 57.7 µM), usual class: inhibitors; 2.6% of 220,000 active; note: potency is the fitted concentration of half-maximal effect; 0% is about no effect; nearly all actives have a fitted effect of over 70% in size
#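 Coupled FDH/NAD⁺ fluorescence readout. KDM5BΔAP 200 nM final; compound titration, 10 min RT preincubation; substrate mix 12.5 µM H3K4me3, 25 µM 2-OG, 50 µM Fe(II), 100 µM ascorbate, 0.25 mM NAD⁺, 0.25 U/mL FDH; ΔRFU over 30 min.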
# SNCA expr inh: Primary qHTS assay for inhibitors of alpha-synuclein gene (SNCA) expression. Potency, µM (doses to about 57.2 µM), for inactives: at the highest dose activity change, negative = inhibition, hits mostly inhibitors. HEK-293 SNCA-luciferase knock-in, luminescence, 24 h. AID 1671194, 2021. 0.17% of 140,000 active;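 note: potency is the fitted concentration of half-maximal effect; plate controls were DMSO cells for no effect and cell-free wells for full effect; nearly all actives have a fitted effect of over 45% in size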
# IP6K1 inh: Primary qHTS assay for small molecule inhibitors of Inositol hexaphosphate kinase 1 (IP6K1). IP6K1 kinase, ADP-Glo luminescence, 2 h; hits give low values. activity change, % (series mostly up to about 58 µM). 0.81% of 140,000 active. Inositol hexakisphosphate kinase 1 (Homo sapiens), Q92551; in the data active = activity change below about -25%; note: % is set by controls: 0 for no effect and ±100 for the full control effect
#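 ADP-Glo luminescence measures ADP made by human IP6K1 during a 2 h RT reaction with ATP/IP6 (mix at 1.3 mM/130 uM); top library doses 57.5 and 19.1 uM final.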
# * = called active by the depositor; i = inactive; ? = inconclusive; . = not tested or not shown; [ ] = dose if it differs, or a comment. An excerpt weighted towards active compounds, which were near 2.9% of everything screened. Unless noted, calls come from the whole dose curve; as a rule, active = well fitted curve in the direction sought with a large enough effect; inconclusive = small, poorly fitted or top-dose-only effect, or another doubt; inactive = no such curve, though single readings can be large; an effect the other way counts as inactive or inconclusive.
SMILES,SNCA viab count,KDM5B inhibitor,SNCA expr inh,IP6K1 inh
COCCNC(=O)c1nc(-c2ccc(OC)cc2)c2ccccn12,0%,89µM*,39%,-8
Cc1cn2nc(C(=O)Nc3ccc4c(c3)OCO4)cc2c(N2CCCC2)n1,4%,?,44%,6
Cc1noc(C)c1Cc1ccc(C(=O)N2CCc3c(nc4cc(-c5ccccc5)[nH]n4c3=O)C2)o1,6%,?,23%,1
CCC(c1cccs1)N1C(=O)[C@H]2CN(S(=O)(=O)c3ccc(F)cc3)C[C@H]2C1=O (some centres undefined),5%,i,-14%,-7
O=C(c1cc(-c2ccc(O)cc2)n[nH]1)N1CCCC(CCc2ccc(F)cc2)C1 (centres undefined),-22%,i,?,5
O=C(NCc1cccnc1)c1nc(-c2ccc(Cl)nc2)c2ccccn12,-13%,89µM*,20%,-12
O=C(NCc1cc(F)ccc1F)c1cccnc1N1CC2CC(C1)[C@H]1CCCC(=O)N1C2 (some centres undefined),-12%,32µM*,6%,16
O=C(NCCc1cnc[nH]1)c1ccc(-c2ncc3cnc(-c4cccc(F)c4)cn23)cc1,-16%[87.6 µM],?,-11%[87.6 µM],-3
Nc1nc2c(c(=O)[nH]1)CCN(C(=O)CC(c1ccccc1)c1ccco1)C2 (centres undefined),9%,18µM*,11%,16
Cc1cccc(C(=O)NCc2nnc3cc(-c4nc(C)no4)ccn23)c1,13%,25µM*,-13%,8
Cc1nn2c(=O)cc(COC(=O)c3cccc(NC(=O)CCc4ccccc4)c3)nc2s1,-2%,i,15%,-13
CC(C)Cn1c(=O)c(C(=O)N2CCN([S+](=O)([O-])c3cccs3)CC2)nc2cccnc21,0%,.,3%,-14
COc1ccc(CC(=O)NCC(=O)N2CCN(c3ccccn3)CC2)cc1,19%,32µM*,10%,6
COCCCNC(=O)c1ccc2nccn2c1,2%[87.6 µM],.,-12%[87.6 µM],5
Cc1ccc(-c2cc3c(=O)n(CCNC(=O)Cc4ccsc4)ccn3n2)cc1C,-7%,i,33%,-11
CCOC(=O)CN(C)CC(=O)NCCC(C)C,.,i,.,.
CCc1noc(-c2ccn3c(CNC(=O)c4cccc(F)c4)nnc3c2)n1,1%,i,2%,17
Cc1ccc(CNC(=O)c2ccc3nccn3c2)o1,2%[87.6 µM],28µM*,27%[87.6 µM],-9
O=C(Nc1ccc(Cl)cc1Cl)c1ccc2ccnn2c1,4%[87.6 µM],?,3%[87.6 µM],-6
CNc1ccc(C)cc1C(=O)N1CCN(C)C2(CCN(C)CC2)C1,14%,20µM*,22%,-13
CCN(C(=O)CC1COc2ccc(C(=O)N(C)C)cc2N1C)C1CC1 (centres undefined),-3%,i,10%,-6
O=S(=O)(c1ccc(N2CCN(Cc3ccccc3)CC2)nc1)N1CCCCC1,.,i,.,.
O=C(c1cccs1)N1CCN(c2nnc3ccccn23)CC1,4%,22µM*,-9%,19
COc1ccc2[nH]c3c(c2c1)CCNC31CCN(C(=O)Cn2c(=O)oc3ccccc32)CC1,2%[12.5 µM],20µM*,62%,-2
O=C(NCc1ccc(Cl)cc1)c1cc2n(n1)CC(c1ccc3c(c1)OCO3)OC2 (centres undefined),?,28µM*,?,-2
SMILES,SNCA viab count,KDM5B inhibitor,SNCA expr inh,IP6K1 inh
CN1CCN(C(=O)N2CCC3(CCCN(C4CCCC4)C3=O)C2)CC1 (centres undefined),3%,i,-3%,15
COc1cccc(CN2CCCC(c3nc(CCOc4cccc(C)c4)no3)C2)c1 (centres undefined),-9%,i,-7%,-8
Cc1ccc(CN2CCc3nc(C(=O)Nc4ccccc4)oc3CC2)cc1,-11%[87.6 µM],35µM*,59%[87.6 µM],10
Cc1noc(-c2ccn3c(CNC(=O)c4cc5ccccc5[nH]4)nnc3c2)n1,-10%,?,2%,28
Cc1noc(-c2cccs2)c1C(=O)NC(C)c1cccc2ccccc12 (centres undefined),6%,32µM*,-24%,-8
O=C(c1n[nH]c2c1CCCC2)N1CCc2c(nc3cc[nH]n3c2=O)C1,3%,28µM*,12%,12
Cc1cccc(C)c1-c1nc(C(=O)NCc2ccsc2)n2ccccc12,6%,32µM*,13%,-1
COc1cccc2cc(-c3cc(=O)oc4c(C)cc(C)cc34)oc12,.,i,.,.
CN(C)c1cc(=O)c2ccnc(-c3ccc(N4CCOCC4)cc3)c2o1,-13%[87.6 µM],32µM*,9%[87.6 µM],-21
Cc1cccc(C)c1-c1nc(C(=O)NC2CC2)n2ccccc12,2%,100µM*,-7%,-23
CCC(=O)N1c2ccccc2CC1C(=O)NCCN1CCN(c2cccc(Cl)c2)CC1 (centres undefined),-14%,i,4%,10
Cn1cc(-c2cccc(CCOc3cnc4c(ccn4CC(=O)O)c3)c2)cn1,3%[87.6 µM],40µM*,27%[87.6 µM],-16
Cc1cc(CN(C)c2ccc(-c3nc(COc4ccccc4)no3)cn2)on1,0%,35µM*,156%,17
Cc1cccc(-c2nc3cnccn3c2NCCC(=O)NCc2ccc(F)c(Cl)c2)c1,?,28µM*,0%,19
CN(C)CCOCC1(C)COc2ccc(C(=O)Nc3cccc(Cl)c3)cc2N1 (centres undefined),-3%[87.6 µM],35µM*,158%[87.6 µM],1
O=c1c2nc(-c3ccncc3)ccc2ncn1-c1ccccc1,2%[87.6 µM],i,11%[87.6 µM],16
Cc1cccc(C)c1-c1nc(C(=O)NCCc2ccc(Cl)cc2)n2ccccc12,13%,14µM*,?,10
Cc1ccc2oc([C@H]3CCN(Cc4c[nH]c5ccccc45)C3)nc2c1,?,13µM*,5%[87.6 µM],5
O=C(c1ccc2[nH]ccc2c1)N1CCC2(CC1)N=C(c1ccc(Br)cc1)NO2,-1%,i,21%,-5
CC(=O)N1CCN(c2cncc(C(=O)N3CCOCC3)n2)CC(O)C1 (centres undefined),5%,22µM*,3%,10
COc1ccc(C(=O)Nc2ccc(-c3noc([C@@H]4CCCN4CC4CCCCC4)n3)cn2)cc1,-8%,32µM*,-11%,-3
Cc1ccc(CN2CCN(c3nc(C)ccc3C#N)CC2CCO)cc1 (centres undefined),1%,18µM*,5%,2
COc1ccc(-c2nc(-c3nnn4c3COC(c3ccc(C)cc3)C4)no2)cc1OC (centres undefined),-9%,14µM*,-4%,6
C[C@H](NC(=O)C(C)(C)Oc1ccc(C(F)(F)F)cn1)[C@@H](Cc1ccc(Cl)cc1)c1cccc(C#N)c1,-26%,.,.,-1
CC(C)n1cc(CN2CCCC23CCN(c2ccc(C(F)(F)F)cn2)CC3)cn1,-22%,?,-11%,16
Cc1cn2nc(C(=O)Nc3ccccc3F)cc2c(N(C)Cc2ccccc2)n1,2%,22µM*,-9%,-11

# Assay outcomes from PubChem.
